Laboratory results taken from PubChem BioAssay (NCI).
This is part of a sample that, as a whole, favours compounds with a hit. Of some 83,000 tested, about 20% had one in any assay.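 Each cell line was grown in a 96-well plate and treated with one concentration of compound for 48 hours. Values below 10 were considered active.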 Unmarked numbers belong to inactive results. The source made the active and inactive calls.

Test system: SW-620 colon
Test: NCI-60 one-dose screen, 48 h (100 = growth as untreated, 0 = no growth, -100 = all killed)
Conditions: 10 µM unless noted

| Structure (SMILES) | growth |
| --- | --- |
| COc1ccc(-c2cc(-c3ccc(OC)cc3)nc(NCCCNc3ccnc4cc(Cl)ccc34)n2)cc1 | -39.7% (active) |
| Cn1cc(/C=C2/C(=O)Nc3ccccc32)c2ccccc21 | 102% |
| CC[C@H](CC[C@@H](C)[C@H]1CC[C@H]2[C@@H]3CC[C@@H]4CC(=O)/C(=C\c5ccncc5)C[C@]4(C)[C@H]3CC[C@]12C)C(C)C | 102% |
| CCOC(=O)c1c(-c2ccc(Cl)cc2)c(C#N)c2c(C#N)c(N)nn2c1N | 52.6% |
| CC1O[C@@H]2C[C@@](O)([C@H]1O)n1c3ccccc3c3c4c(c5c6ccccc6n2c5c31)C(=O)NC4=O (stereo partly drawn) | 35.4% |
| O=C1Nc2ccccc2/C1=C/c1cn(C[C@@H](O)Cn2c3ccccc3c(=O)c3ccccc32)c2ccccc12 | 78.7% |
| Cc1cscc(C)c1=S | 50.5% |
| Clc1nccc2c(-c3csc(-c4c[nH]c5ccccc45)n3)c[nH]c12 | 7.87% (active) |
| Cc1ccc2[nH]c(-c3ccc(S(C)(=O)=O)cc3)c(/C=N/N=C(N)N)c2c1 | 36.4% |
| Nc1n[nH]c2ccc([C@@H]3Nc4cc5[nH]ncc5cc4[C@H]4C5CCC(C5)[C@@H]34)cc12 (stereo partly drawn) | 21.6% |
| Cc1[nH]c(C(=O)Nc2ccc(C(N)=O)cc2NC(C)C)c(Cl)c1Cl | 96.1% |
| COc1cc(C(=O)/C=C/c2ccc(N3CCN(C)CC3)cc2)cc(OC)c1OC | 88% |
| C#CCn1cnc2c(Nc3cccc(NC(=O)CCl)c3)ncnc21 | 20.6% |
